Source: PubChem (The Scripps Research Institute Molecular Screening Center)
GPR151 activ: activators of human GPR151, primary screen, cell-based, PathHunter beta-arrestin, luminescence | activation, % at 11.2 µM | 1% of 650,000 active | PathHunter beta-arrestin GPR151 cells; in the data active = activation above about 4.9%;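 note: 0% = median of compound wells and 100% = cells with positive control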
FBW7 activator: FBW7 E3 ligase activators, primary screen, biochemical, AlphaScreen, human. normalized activity (activation), % at 26.1 µM. AlphaScreen FBW7–phospho-cyclin E peptide binding, activator screen. 0.13% of 650,000 active. F-box/WD repeat-containing protein 7 (Homo sapiens), Q969H0; in the data active = normalized activity above about 1.9%;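 note: purified mutant Fbw7 with reduced substrate affinity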
MITF inh: MITF inhibitors, primary screen, biochemical, AlphaScreen, human. Microphthalmia-associated transcription factor (Homo sapiens), O75030. AlphaScreen MITF homodimerization, bead proximity signal. inhibition, % at 2.6 µM. 0.91% of 650,000 active. AID 1259374, 2018; in the data active = inhibition above about 50%;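 note: 0% = vehicle wells with protein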
Target sequence (O75030 whole entry, looked up): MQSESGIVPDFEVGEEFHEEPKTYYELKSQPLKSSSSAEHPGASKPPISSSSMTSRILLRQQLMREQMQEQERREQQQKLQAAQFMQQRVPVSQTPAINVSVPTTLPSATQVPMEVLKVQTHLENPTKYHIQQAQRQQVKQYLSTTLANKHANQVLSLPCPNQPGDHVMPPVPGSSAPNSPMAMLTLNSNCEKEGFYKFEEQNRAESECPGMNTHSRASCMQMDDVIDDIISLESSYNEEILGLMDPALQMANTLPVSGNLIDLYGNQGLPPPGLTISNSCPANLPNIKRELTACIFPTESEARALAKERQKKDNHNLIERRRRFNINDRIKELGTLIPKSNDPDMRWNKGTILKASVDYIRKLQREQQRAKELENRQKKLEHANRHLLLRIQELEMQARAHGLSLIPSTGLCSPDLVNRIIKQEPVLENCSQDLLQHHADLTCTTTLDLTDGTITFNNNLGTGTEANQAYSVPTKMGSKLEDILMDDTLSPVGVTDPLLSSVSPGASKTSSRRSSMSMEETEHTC
TEAD-YAP block: TEAD-YAP interaction inhibition, primary screen, TEAD-YAP interaction inhibitor project, luminescence, HEK-TIYL cells. TEAD-Gal4/YAP UAS-luciferase luminescence. inhibition, % at 9.12 µM. 1.4% of 640,000 active. AID 1259422, 2018; in the data active = inhibition above about 32%;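 note: 0% = median of test compound wells and 100% = reference inhibitor wells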
GPR151 conf act: GPR151 activators, triplicate retest, confirmation, cell-based, PathHunter beta-arrestin, luminescence. 6,700 tested, under 10 active. shares compounds with GPR151 activ. GPR151 PathHunter beta-arrestin cells, 90 min; % of EA-reagent control over plate median. activation, % at 11.2 µM;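 active = mean percent activation across replicates above the confirmation screen cutoff of 4.91%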
GPR119 counter: GPR119 activators in beta-arrestin cells, counter-screen for GPR151 activator project, cell-based, PathHunter beta-arrestin, luminescence, triplicate; 0.3% of 6,700 active; activation, % at 11.2 µM; AID 1508611, 2020; 90 min; 0 = compound-well median, 100 = enzyme-acceptor control; shares compounds with GPR151 activ;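 active = mean percent activation in the counterscreen above 29.09%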;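 note: counterscreen on off-target GPR119 to flag nonselective hits from the GPR151 activator screen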
Numbers without * were called inactive; / = no result given; ! = not active in a repeat. Rows were chosen to be rich in hits. Some 3.5% of all compounds tested hit in one or more screens of this group.

SMILES	GPR151 activ	FBW7 activator	MITF inh	TEAD-YAP block	GPR151 conf act	GPR119 counter
Cc1ccccc1-n1c(SCC(=O)NCc2ccco2)nc2c(sc(=S)n2-c2ccccc2C)c1=O	-0.2	-0.1	3.9	3.2	/	/
Clc1ccc(C(Cn2ccnc2)OCc2c(Cl)cccc2Cl)c(Cl)c1 (stereo unspecified)	10.2*	0.0	-7.1	/	1.6	-4.7
OCCNCCCOc1cccc(Cl)c1Cl	5.5*!	-0.3	10.7	69.9*	-0.2	-0.2
O=C(NCc1cccs1)C1(c2ccccc2)CC1	8.6*	-0.1	5.3	2.1	0.0	3.2
COc1ccc(NC(=O)C(=O)NNC(=O)c2cccc(OC)c2)cc1	6.1*	-0.1	-6.1	-3.3	-0.2	3.6
COc1ccc(OC)c(/C=C2/C(=N)N3N=C(C(C)C)SC3=NC2=O)c1	-1.4	0.4	10.6	0.1	/	/
Cc1ccccc1CNC(=O)C(C)SCc1ccccc1 (stereo unspecified)	0.3	0.5	3.0	4.9	/	/
CCC(=O)N=c1sc2cc(F)cc(F)c2n1C	8.1*	0.0	12.3	2.0	-0.2	-3.2
CC(C)(C)c1nc2scc(-c3ccccc3)c2c(=O)o1	0.6	0.0	2.5	0.5	/	/
COc1cc2ccccc2cc1C(=O)Nc1nc2c(s1)CCCC2	-1.4	0.4	-9.0	-70.4	/	/
O=C(COc1ccccc1)OCC(=O)c1ccc(OC(F)F)cc1	-0.4	-0.1	9.8	3.2	/	/
O=C(Nc1ccc(Cl)c(Cl)c1)Nc1ccc(F)c([N+](=O)[O-])c1	0.8	-0.1	0.3	-0.9	/	/
NC(COP(=O)(O)O)C(=O)O (stereo unspecified)	5.5*	0.1	28.4	7.7	-0.2	4.4
CC(C)N(CCNc1nc(NCCN2CCOCC2)nc2c1ncn2C1CCCCC1)C(C)C	1.3	-0.1	-6.7	-0.7	/	/
CCOC(=O)C1CCN(c2ccc(C=C3C(=O)N(C)C(=O)N(C)C3=O)cn2)CC1	5.2*	-0.1	-0.6	-5.0	-0.3	3.8
CC(=O)NNc1cccc(Cl)c1	6.1*	0.0	-10.2	3.9	-0.5	-3.0
CCN(CC)CC(=O)Nc1c2c(nc3ccccc13)CCCC2	-0.4	0.0	43.8	-1.4	/	/
O=c1c(NC2CC2)c(N2CCN(c3ccc4cccc(-c5ccccc5F)c4n3)CC2)c1=O	5.3*	-0.2	2.6	60.2*	1.3	31.0*
O=C(CN1C(=O)c2ccccc2C1=O)Nc1cccc(-c2cnc3ccccc3n2)c1	-0.9	1.1	-20.4	-7.6	/	/
Cc1sc2ncnc(SCC(=O)OCC(=O)N3CCc4ccccc43)c2c1C	2.3	0.1	4.0	-4.8	/	/
Cc1ccc(N2C(=O)/C(=C/c3ccco3)C(=O)NC2=S)cc1	0.9	0.1	-15.2	-6.5	/	/
COc1cc(NC(=O)c2ccc3nc(Nc4ccncn4)sc3c2)cc(OC)c1OC	0.1	-0.2	5.3	27.9	/	/
O=C(O)/C=C\C(=O)Nc1ccc(Br)cc1	0.7	-0.1	4.5	5.0	/	/
NC(=O)C1(N2CCCCC2)CCN(C(=O)NC2CCCCC2)CC1	5.4*	0.0	9.5	4.7	0.5	6.5
CCc1ccc2oc(-c3ccc(C)c(NC(=O)c4cc(OC)c(OC)c(OC)c4)c3)nc2c1	1.3	0.0	-1.3	-2.9	/	/
SMILES	GPR151 activ	FBW7 activator	MITF inh	TEAD-YAP block	GPR151 conf act	GPR119 counter
COc1ccc(C(=O)NC2CC2)cc1OC1CCN(C2CCC2)CC1	7.0*	0.0	6.5	-14.9	0.5	0.7
COc1cc(C2C3=C(CCCC3=O)Nc3ccc4nc(C)ccc4c32)ccc1OC(C)=O (stereo unspecified)	-0.2	-0.1	-12.0	-2.8	/	/
Cc1nonc1NC(=O)OCC1([N+](=O)[O-])COC(C)(C)OC1	-0.9	0.7	1.3	2.9	/	/
COc1ccc(-c2n[nH]c(=S)n2Cc2ccco2)cc1OC	1.4	-0.1	-13.2	-6.9	/	/
O=C(CCCn1cccc1)Nc1ccc(F)cc1F	6.7*	0.0	9.0	5.0	-0.5	4.6
COc1cc(NC(=O)CSc2nnnn2-c2ccc(OC)c(OC)c2)cc(OC)c1	5.0*	-0.1	0.6	3.3	0.0	0.8
CCCN(C)C(=O)c1cnc2scc(-c3cccc(OC)c3)n2c1=O	-0.7	-0.1	-3.1	-6.1	/	/
O=C(CC(Nc1ccc(F)cc1)C(=O)O)c1ccccc1 (stereo unspecified)	1.9	0.1	-11.4	-5.0	/	/
C/C(CC(=O)Nc1ccc2c(c1)OCCO2)=N\NC(=O)C(=O)Nc1ccc(C)cc1	7.0*	0.0	0.6	-4.7	0.3	4.8
O=C(O)CCCCNS(=O)(=O)c1ccccc1C(F)(F)F	9.4*	0.5	13.0	-12.8	-1.0	-4.1
CCOC(=O)CCC(=O)Nc1cccc(Cl)c1Cl	6.9*	0.0	5.1	4.1	-0.1	-4.3
COc1cccc(-c2cc(C(=O)Nn3cnnc3)c3ccccc3n2)c1	5.1*	-0.1	0.2	11.2	-0.1	0.9
CCOc1ccc(C(=O)NCC2CCCN2S(=O)(=O)c2ccccc2)cc1 (stereo unspecified)	5.6*	0.0	4.1	-7.8	-0.5	-14.2
COc1ccc(NC(=O)c2ccc(Br)s2)cc1OC	8.8*	0.0	0.2	-29.4	0.2	8.8
CC(=O)c1ccc(OCc2ccc(Br)cc2)cc1	-1.7	0.5	0.0	-33.9	/	/
CCOC(=O)CSc1nc2nccnc2c(=O)n1Cc1ccccc1	5.0*	0.1	4.7	0.6	0.3	-1.5
Cn1c(=NC(=O)CN2C(=O)CCC2=O)sc2cc(F)cc(F)c21	1.8	0.0	-3.1	0.8	/	/
Cc1nc(N2CCOCC2)nc(Nc2ccc(Cl)cc2)c1[N+](=O)[O-]	-1.4	-0.1	-16.7	-3.7	/	/
COc1ccc(/C(C)=N/NC(=O)c2ccccc2Br)cc1	5.7*	0.2	19.6	-10.2	0.2	5.8
Cc1ccc(-c2nc(CCNS(=O)(=O)c3cccs3)cs2)cc1	-0.1	0.1	10.4	-1.5	/	/
CC1CCCN(c2nc3c(c(=O)[nH]2)CCN(CC2CCC=CO2)C3)C1 (stereo unspecified)	9.5*	0.5	-1.6	-4.2	0.8	6.8
